In the library only some 1.4% were active in any assay of this set; here they are far more common.
HDAC3 inh = HDAC3 deacetylase inhibitors, primary screen, biochemical, fluorescence, cell-free homogeneous. recombinant HDAC3, fluorogenic peptide/trypsin coupled. inhibition, % at 8.3 µM. Histone deacetylase 3 (Homo sapiens), O15379. 0.15% of 320,000 active; in the data active = inhibition above about 26%, passing the limit was not always enough; inconclusive = no clear call, values can overlap the other calls
A3G deaminase = APOBEC3G DNA deaminase inhibitors, primary screen, biochemical, fluorescence, single-stranded DNA substrate, uHTS. DNA dC->dU-editing enzyme APOBEC-3G (Homo sapiens), Q9HC16. recombinant A3G, ssDNA deamination FAM/TAMRA fluorescence. inhibition, % at 20 µM. 0.28% of 330,000 active. AID 493012, 2011;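 active = inhibition of at least 40% at 20 µM, with no more than 30% in the related APOBEC3A deaminase screen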;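 note: plate controls were DMSO wells with A3G for no effect and wells lacking A3G enzyme for full effect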
Target sequence (Q9HC16 whole entry, looked up): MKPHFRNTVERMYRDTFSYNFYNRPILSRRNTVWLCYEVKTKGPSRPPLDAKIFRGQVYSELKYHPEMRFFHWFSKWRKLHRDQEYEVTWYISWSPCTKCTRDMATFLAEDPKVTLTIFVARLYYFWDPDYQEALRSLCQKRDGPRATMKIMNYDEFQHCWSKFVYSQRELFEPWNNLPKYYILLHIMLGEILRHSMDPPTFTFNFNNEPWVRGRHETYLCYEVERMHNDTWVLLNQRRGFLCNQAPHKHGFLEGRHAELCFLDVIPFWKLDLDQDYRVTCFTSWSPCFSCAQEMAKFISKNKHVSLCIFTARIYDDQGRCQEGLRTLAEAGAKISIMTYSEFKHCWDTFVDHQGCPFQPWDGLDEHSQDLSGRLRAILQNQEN
A3A deaminase = APOBEC3A ssDNA deaminase inhibitors, primary screen, selectivity assay for APOBEC3G inhibitor project, biochemical, FAM/TAMRA oligo cleavage fluorescence | recombinant A3A, FAM/TAMRA ssDNA deamination fluorescence | inhibition, % at 20 µM | 0.41% of 330,000 active;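 active = at least 40% inhibition at 20 µM here, with at most 30% in a related deaminase screen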;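 note: plate controls were A3A with DMSO for no effect and wells lacking A3A enzyme for full effect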
Target sequence (P31941 whole entry, looked up): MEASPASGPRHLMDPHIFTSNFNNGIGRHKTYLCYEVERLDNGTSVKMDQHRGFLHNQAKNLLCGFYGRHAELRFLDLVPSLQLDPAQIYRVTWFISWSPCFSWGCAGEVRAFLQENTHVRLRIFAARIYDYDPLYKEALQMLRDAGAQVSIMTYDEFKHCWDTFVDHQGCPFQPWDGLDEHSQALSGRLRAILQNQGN
LANA-H2B inh = blockers of LANA interaction with H2A/H2B – biochemical, FP readout, HTS, primary screen | cell-free LANA-H2A/H2B peptide, fluorescence polarization | inhibition, % (test concentration not listed) | 0.6% of 320,000 active | AID 2629, 2010; in the data active = inhibition mostly above about 10%, no sharp cut-off; inactive = mostly below about 6.7%
APOBEC3G confirm = APOBEC3G deaminase inhibitor retest, confirmation, biochemical, fluorescence, single-stranded DNA substrate, single concentration; shares compounds with A3G deaminase; recombinant A3G ssDNA deaminase, UDG/FAM-TAMRA fluorescence; inhibition, % at 20 µM; 72% of 890 active; AID 493152, 2011;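 active = inhibition reaching a set limit in any replicate at 20 µM, the limit being 80% of the first screen's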
UDG ctr A3G = E. coli UDG inhibitors, confirmation, counter-screen for APOBEC3G inhibitor project, biochemical, single concentration, fluorescence, FAM/TAMRA oligo; 710 tested, under 10 active; UDG counterscreen; shares compounds with A3G deaminase; AID 504715, 2011; inhibition, % at 20 µM;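 active = compounds giving 40% or more inhibition at 20 µM in any one of the three replicates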;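 note: plate controls were DMSO wells with UDG and oligo for no effect and DMSO wells lacking both for full effect; inhibitors lower the FAM signal released by uracil excision and alkaline cleavage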
An asterisk follows results filed as active.

`COc1ccc(NC(=O)CSc2nc(C)cs2)c([N+](=O)[O-])c1` gave HDAC3 inh -1, A3G deaminase -6, A3A deaminase -2 and LANA-H2B inh 2.
For CCOC(=O)c1cc(-c2ccccc2)sc1NC(=O)c1ccc(OC)c(OC)c1 the results were HDAC3 inh 0, A3G deaminase 57*, A3A deaminase 1, LANA-H2B inh -3, APOBEC3G confirm 47* and UDG ctr A3G -2.
Cc1c2cnn(CC(=O)Nc3c(F)c(F)cc(F)c3F)c(=O)c2c(C)n1Cc1ccccc1F was read as HDAC3 inh -5, A3G deaminase 45*, A3A deaminase 27, LANA-H2B inh 1, APOBEC3G confirm 48* and UDG ctr A3G -2.
Screening COc1ccc(N2C(=O)CC(Sc3ncn[nH]3)C2=O)c(OC)c1 (stereo not given) returned HDAC3 inh 7, A3G deaminase 46*, A3A deaminase -5, LANA-H2B inh 0, APOBEC3G confirm active and UDG ctr A3G -2.
Screening O=C(N/N=C/c1cccc(OC2CSC2)c1)c1ccccc1O returned HDAC3 inh -7, A3G deaminase 73*, A3A deaminase -4, LANA-H2B inh 4, APOBEC3G confirm -8 and UDG ctr A3G -4.
For COc1ccccc1NS(=O)(=O)c1cc(NC(=O)C2CCC2)ccc1N1CCCCC1 the results were HDAC3 inh -12, A3G deaminase 49*, A3A deaminase -1, LANA-H2B inh -6, APOBEC3G confirm 77* and UDG ctr A3G -2.
COc1ccc(C2=NS(=O)(=O)N(C)C(C(=O)Nc3ccc4c(c3)OCO4)=C2)cc1OC was read as HDAC3 inh 8, A3G deaminase -6, A3A deaminase -2 and LANA-H2B inh 3.
For O=C(/C=C/c1ccc2c(c1)OCO2)c1cccnc1 the results were HDAC3 inh 7, A3G deaminase -10, A3A deaminase -4 and LANA-H2B inh -6.
Screening O=C(COc1ccc(F)cc1Br)NCc1nnc2ccccn12 returned HDAC3 inh -3, A3G deaminase -9, A3A deaminase -5 and LANA-H2B inh -3.
`CCOC(=O)c1cc(C)[nH]c(=S)c1C#N` gave HDAC3 inh 17, A3G deaminase 63*, A3A deaminase -3, LANA-H2B inh -7, APOBEC3G confirm 82* and UDG ctr A3G 6.
O=C(CSc1nc2ccccc2c(=O)n1CCCN1CCOCC1)Nc1ccccc1OC(F)F was read as HDAC3 inh 1, A3G deaminase -7, A3A deaminase -1 and LANA-H2B inh -6.
Screening O=[N+]([O-])c1ccc(CSc2nnc(-c3cccnc3)o2)cc1 returned HDAC3 inh -2, A3G deaminase -6, A3A deaminase -2 and LANA-H2B inh -2.
Screening Cc1nn(CC(=O)Nc2ccc3c(c2)OCCO3)c(C)c1[N+](=O)[O-] returned HDAC3 inh 2, A3G deaminase -6, A3A deaminase -2 and LANA-H2B inh 7.
Screening CC1CC(=O)Nc2ccccc2N1C(=O)COc1cc(Cl)ccc1Cl (stereo not given) returned HDAC3 inh -3, A3G deaminase -6, A3A deaminase -2 and LANA-H2B inh 4.
For O=[N+]([O-])c1ccc(/C=N/n2c(-c3cccnc3)n[nH]c2=S)cc1 the results were HDAC3 inh 4, A3G deaminase 63*, A3A deaminase -6, LANA-H2B inh -3, APOBEC3G confirm 62* and UDG ctr A3G -3.
CCC(CC)c1nnc(NC(=O)COc2ccc3c(c2)OCO3)s1 was read as HDAC3 inh 6, A3G deaminase 45*, A3A deaminase 3, LANA-H2B inh 2, APOBEC3G confirm 47* and UDG ctr A3G 0.
`CCn1c(CSc2nc3ccccc3s2)n[nH]c1=S` gave HDAC3 inh 13, A3G deaminase 47*, A3A deaminase 0, LANA-H2B inh -2, APOBEC3G confirm 59* and UDG ctr A3G -3.
Screening CC1=C(O)C(=O)OC1c1c(Cl)cccc1Cl (stereo not given) returned HDAC3 inh 2, A3G deaminase -3, A3A deaminase -2 and LANA-H2B inh 4.
For CCC(C)(C)C(=O)O[C@H]1C[C@@H](C)C=C2C=C[C@H](C)[C@H](CC[C@@H]3C[C@@H](O)CC(=O)O3)[C@H]21 the results were HDAC3 inh 8, A3G deaminase -4, A3A deaminase -1 and LANA-H2B inh -5.
For CC1(C)O[C@@H]2[C@H](O1)[C@@H](COS(=O)(=O)O)O[C@H]2n1c(=S)[nH]c2c(=O)[nH]c(N)nc21 the results were HDAC3 inh 12, A3G deaminase 49*, A3A deaminase -2, LANA-H2B inh 3, APOBEC3G confirm 74* and UDG ctr A3G -2.
Screening N#CCNC(=O)c1nn2c(C(F)(F)F)cc(-c3ccccc3)nc2c1Br returned HDAC3 inh -9, A3G deaminase -5, A3A deaminase -3 and LANA-H2B inh -2.
`Cc1ccc(Cn2c(=S)[nH]c3ccc(N4CCOCC4)cc3c2=O)o1` gave HDAC3 inh 1, A3G deaminase 59*, A3A deaminase 10, LANA-H2B inh 1 and APOBEC3G confirm 76*.
For CC(C)(C)CC(=O)Nc1ccc(S(=O)(=O)NC2=NCCCCC2)cc1 the results were HDAC3 inh 7, A3G deaminase -1, A3A deaminase 1 and LANA-H2B inh -18.
For C/C(=N\NC(=O)c1cccc(N/N=C(\C)c2cc(O)ccc2O)c1)c1cc(O)ccc1O the results were HDAC3 inh 0, A3G deaminase 45*, A3A deaminase -1, LANA-H2B inh 3, APOBEC3G confirm 12 and UDG ctr A3G 4.
`CCCN(CC(=O)Nc1ccccc1C)C(=O)Cc1n[nH]c(=O)c2ccccc12` gave HDAC3 inh -6, A3G deaminase -6, A3A deaminase 1 and LANA-H2B inh -1.
For CCCc1nc2sc3c(=O)n(N)cnc3c2c2c1CCCC2 the results were HDAC3 inh -8, A3G deaminase -2, A3A deaminase 2 and LANA-H2B inh -4.
`N#C/C(N=Nc1ccccc1O)=N\Nc1ccccc1O` gave HDAC3 inh -6, A3G deaminase 19, A3A deaminase -7 and LANA-H2B inh 2.
COc1ccccc1/C=c1\sc2nc(-c3ccco3)nn2c1=O was read as HDAC3 inh -5, A3G deaminase 77, A3A deaminase 98 and LANA-H2B inh 4.
`CCOC(=O)[C@H]1[C@H]2COc3ccc(Br)cc3[C@@H]2N2C(=O)CN(Cc3ccccc3)C(=O)[C@@]12C` gave HDAC3 inh 3, A3G deaminase -8, A3A deaminase -3 and LANA-H2B inh 5.
`CCCOC(=O)c1c(NC(=O)C2CCCO2)sc(C(=O)OC)c1C` (stereo not given) gave A3G deaminase 41*, A3A deaminase -2, APOBEC3G confirm 48* and UDG ctr A3G -1.

Screening data: PubChem, several laboratories
